# Records with an inconclusive call do not appear. Entries that show only a call come without a potency. Unmarked numbers belong to inactive results. Calls of active or inactive are those of the source. The call rests on the fitted dose curve; in most records, active means well fitted cell-killing curve with a large enough effect; inconclusive means small, poorly fitted or top-dose-only effect, or effect the other way; inactive means no such curve, though single readings can be large or run the other way.
# Columns and labels:
# [1] = Quantitative High-Throughput drug screen in 47 multiple myeloma cell lines against the NCATS MIPE library collection: MM1R_ATCC cell viability assay (AID 1918981); further: nearly all actives have a fitted effect of over 35% in size; further: potency means the concentration at half of the fitted maximal effect
# In short: (§1)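 qHTS format: cells plated (500/well), pin-dosed with MIPE 4.0 compounds, kept 48 h at 37 °C. Readout was CellTiter-Glo luminescence, median RLU.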
# [2] = Quantitative High-Throughput drug screen in 47 multiple myeloma cell lines against the NCATS MIPE library collection: LP1_DSMZ cell viability assay (AID 1918982); further: nearly all actives have a fitted effect of over 35% in size
# In short: as §1
# [3] = Quantitative High-Throughput drug screen in 47 multiple myeloma cell lines against the NCATS MIPE library collection: KMS34_JCRB cell viability assay (AID 1918985); further: nearly all actives have a fitted effect of over 40% in size; further: potency means the concentration at half of the fitted maximal effect
# In short: as §1
# [4] = Quantitative High-Throughput drug screen in 47 multiple myeloma cell lines against the NCATS MIPE library collection: OCIMY7_PLB cell viability assay (AID 1918987); details: OCI-MY7 myeloma viability, CellTiter-Glo ATP, 48 h; viability (% of DMSO): at 45.8 µM (top of the series); further: nearly all actives have a fitted effect of over 65% in size; further: potency means the concentration at half of the fitted maximal effect
# In short: as §1
# [5] = Quantitative High-Throughput drug screen in 47 multiple myeloma cell lines against the NCATS MIPE library collection: OCIMY5_PLB cell viability assay (AID 1918988); further: nearly all actives have a fitted effect of over 65% in size; further: potency means the concentration at half of the fitted maximal effect
# In short: as §1
# [6] = Quantitative High-Throughput drug screen in 47 multiple myeloma cell lines against the NCATS MIPE library collection: OPM1_PLB cell viability assay (AID 1918989); further: nearly all actives have a fitted effect of over 40% in size; further: potency means the concentration at half of the fitted maximal effect
# In short: as §1
# [7] = Quantitative High-Throughput drug screen in 47 multiple myeloma cell lines against the NCATS MIPE library collection: SKMM1_PLB cell viability assay (AID 1919863); details: SKMM1 myeloma viability, CellTiter-Glo ATP, 48 h; viability: stronger effect = lower value; further: nearly all actives have a fitted effect of over 35% in size; further: potency means the concentration at half of the fitted maximal effect
# In short: as §1
# [8] = Quantitative High-Throughput drug screen in 47 multiple myeloma cell lines against the NCATS MIPE library collection: XG1_PLB cell viability assay (AID 1919866); further: nearly all actives have a fitted effect of over 35% in size; further: potency means the concentration at half of the fitted maximal effect
# In short: as §1
# [9] = Quantitative High-Throughput drug screen in 47 multiple myeloma cell lines against the NCATS MIPE library collection: PE2_PLB cell viability assay (AID 1919869); further: nearly all actives have a fitted effect of over 35% in size; further: potency means the concentration at half of the fitted maximal effect
# In short: as §1
# [10] = Quantitative High-Throughput drug screen in 47 multiple myeloma cell lines against the NCATS MIPE library collection: PCM6_Riken cell viability assay (AID 1919870); further: nearly all actives have a fitted effect of over 30% in size; further: potency means the concentration at half of the fitted maximal effect
# In short: as §1
# [11] = Quantitative High-Throughput drug screen in 47 multiple myeloma cell lines against the NCATS MIPE library collection: RPMI8226_ATCC cell viability assay (AID 1919871); further: nearly all actives have a fitted effect of over 30% in size; further: potency means the concentration at half of the fitted maximal effect
# In short: as §1
# [12] = Quantitative High-Throughput drug screen in 47 multiple myeloma cell lines against the NCATS MIPE library collection: KMS28BM_JCRB cell viability assay (AID 1919874); further: nearly all actives have a fitted effect of over 35% in size; further: potency means the concentration at half of the fitted maximal effect
# In short: as §1
# [13] = Quantitative High-Throughput drug screen in 47 multiple myeloma cell lines against the NCATS MIPE library collection: L363_DSMZ cell viability assay (AID 1918984); further: nearly all actives have a fitted effect of over 40% in size; further: potency means the concentration at half of the fitted maximal effect
# In short: as §1
# [14] = Quantitative High-Throughput drug screen in 47 multiple myeloma cell lines against the NCATS MIPE library collection: XG6_PLB cell viability assay (AID 1919865); further: nearly all actives have a fitted effect of over 40% in size; further: potency means the concentration at half of the fitted maximal effect
# In short: as §1
# [15] = Quantitative High-Throughput drug screen in 47 multiple myeloma cell lines against the NCATS MIPE library collection: VP6_DJ cell viability assay (AID 1919867); further: nearly all actives have a fitted effect of over 40% in size; further: potency means the concentration at half of the fitted maximal effect
# In short: as §1
# [16] = Quantitative High-Throughput drug screen in 47 multiple myeloma cell lines against the NCATS MIPE library collection: OPM2_DSMZ cell viability assay (AID 1919872); further: nearly all actives have a fitted effect of over 30% in size; further: potency means the concentration at half of the fitted maximal effect
# In short: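 CellTiter-Glo ATP luminescence gave viability after 48 h compound treatment at 37C of 500 multiple myeloma cells per well. Normalisation used DMSO-only wells as 100% and media-only wells as 0% viability; primary qHTS of approved and investigational drugs.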
# [17] = Quantitative High-Throughput drug screen in 47 multiple myeloma cell lines against the NCATS MIPE library collection: KMS11_JCRBsus cell viability assay (AID 1919873); further: nearly all actives have a fitted effect of over 50% in size; further: potency means the concentration at half of the fitted maximal effect
# In short: as §1
# [18] = Quantitative High-Throughput drug screen in 47 multiple myeloma cell lines against the NCATS MIPE library collection: KMS28PE_JCRB cell viability assay (AID 1918983); further: nearly all actives have a fitted effect of over 35% in size; further: potency means the concentration at half of the fitted maximal effect
# In short: as §1
# [19] = Quantitative High-Throughput drug screen in 47 multiple myeloma cell lines against the NCATS MIPE library collection: U266_ATCC cell viability assay (AID 1919864); further: nearly all actives have a fitted effect of over 35% in size; further: potency means the concentration at half of the fitted maximal effect
# In short: as §1
# [20] = Quantitative High-Throughput drug screen in 47 multiple myeloma cell lines against the NCATS MIPE library collection: UTMC2_PLB cell viability assay (AID 1919868); details: CellTiter-Glo ATP luminescence, 48 h; viability (% of DMSO control): at 45.8 µM (top of the series); further: nearly all actives have a fitted effect of over 55% in size; further: potency means the concentration at half of the fitted maximal effect
# In short: as §1
structure (smiles),measurement,setting,value
Nc1nc(=O)n([C@H]2C[C@H](O)[C@@H](CO)O2)cc1F,Potency,[1],inactive
same,Potency,[2],inactive
same,Potency,[3],2.6 nM (active)
same,Potency,[4],526 nM (active)
same,Potency,[5],inactive
same,Potency,[6],46.9 nM (active)
same,viability,[7],129%
same,Potency,[8],11.8 nM (active)
same,Potency,[9],inactive
same,Potency,[10],59 nM (active)
same,Potency,[11],inactive
same,Potency,[12],inactive
O=C(CN1C(=O)C2(CCCC2)NC[C@H]1c1cc(F)cc(F)c1)Nc1ccc2c(c1)C[C@@]1(C2)C(=O)Nc2ncccc21,Potency,[1],inactive
same,Potency,[2],inactive
same,Potency,[13],inactive
same,Potency,[3],inactive
same,Potency,[5],inactive
same,Potency,[6],inactive
same,viability,[7],120%
same,Potency,[14],inactive
same,Potency,[8],inactive
same,Potency,[15],inactive
same,Potency,[10],inactive
same,Potency,[11],inactive
same,Potency,[16],inactive
same,Potency,[17],inactive
OC[C@@H](O)[C@@H](O)[C@H](O)[C@@H](O)CO,Potency,[1],inactive
same,Potency,[2],inactive
same,Potency,[6],inactive
same,viability,[7],122%
same,Potency,[14],inactive
same,Potency,[8],inactive
same,Potency,[15],inactive
same,Potency,[9],inactive
same,Potency,[10],inactive
same,Potency,[11],inactive
same,Potency,[16],inactive
same,Potency,[17],inactive
same,Potency,[12],inactive
COc1ccnc2[nH]cc(C(=O)C(=O)N3CCN(C(=O)c4ccccc4)C[C@@H]3C)c12,Potency,[1],inactive
same,Potency,[2],inactive
same,Potency,[18],inactive
same,Potency,[6],inactive
same,viability,[7],120%
same,Potency,[19],inactive
same,Potency,[14],inactive
same,Potency,[8],inactive
same,Potency,[9],inactive
same,Potency,[10],inactive
same,Potency,[11],inactive
same,Potency,[16],inactive
same,Potency,[17],inactive
CC(C)(O)CC[C@@H](O)[C@](C)(O)[C@H]1CC[C@@]2(O)C3=CC(=O)[C@@H]4C[C@@H](O)[C@@H](O)C[C@]4(C)[C@@H]3CC[C@]12C,Potency,[1],inactive
same,Potency,[2],inactive
same,Potency,[3],inactive
same,Potency,[4],inactive
same,Potency,[5],inactive
same,Potency,[6],inactive
same,Potency,[8],inactive
same,Potency,[9],inactive
same,Potency,[10],inactive
same,Potency,[11],inactive
same,Potency,[16],inactive
O=C(O)CCCCCC(=O)NN=C1CCCC1,Potency,[1],inactive
same,Potency,[2],inactive
same,Potency,[18],inactive
same,Potency,[6],inactive
same,viability,[7],119%
same,Potency,[8],inactive
same,Potency,[15],inactive
same,Potency,[9],inactive
same,Potency,[10],inactive
same,Potency,[16],inactive
same,Potency,[17],inactive
same,Potency,[12],inactive
Cn1cc(-c2cnn3c(N)c(Br)c([C@H]4CCCNC4)nc23)cn1,Potency,[1],209 nM (active)
same,Potency,[18],13200 nM (active)
same,Potency,[13],59 nM (active)
same,Potency,[4],1180 nM (active)
same,Potency,[5],332 nM (active)
same,Potency,[6],833 nM (active)
same,Potency,[14],264 nM (active)
same,Potency,[8],526 nM (active)
same,Potency,[15],662 nM (active)
same,Potency,[20],662 nM (active)
same,Potency,[9],1050 nM (active)
same,Potency,[10],662 nM (active)
same,Potency,[11],7430 nM (active)
same,Potency,[16],14800 nM (active)
same,Potency,[17],5260 nM (active)
same,Potency,[12],4690 nM (active)
CC(=O)N[C@@H]1[C@H](O[C@@H]2c3ccc(c(Cl)c3)Oc3cc4cc(c3O[C@H]3O[C@H](CO)[C@@H](O)[C@H](O)[C@H]3NC(=O)CCCCCCCC(C)C)Oc3ccc(cc3Cl)C[C@H]3NC(=O)[C@H](N)c5ccc(O)c(c5)Oc5cc(O)cc(c5)[C@H](NC3=O)C(=O)N[C@H]4C(=O)N[C@H]3C(=O)N[C@@H]2C(=O)N[C@@H](C(=O)O)c2cc(O)cc(O[C@H]4O[C@H](CO)[C@@H](O)[C@H](O)[C@H]4O)c2-c2cc3ccc2O)O[C@H](CO)[C@@H](O)[C@@H]1O,Potency,[1],inactive
same,Potency,[18],inactive
same,Potency,[13],inactive
same,viability,[7],107%
same,Potency,[8],inactive
same,Potency,[15],inactive
same,Potency,[20],inactive
same,Potency,[9],inactive
same,Potency,[10],inactive
same,Potency,[11],inactive
same,Potency,[16],inactive
same,Potency,[17],inactive
same,Potency,[12],inactive
CC(=O)SCC(Cc1ccccc1)C(=O)NCC(=O)OCc1ccccc1 (centres undefined),Potency,[1],3720 nM (active)
same,Potency,[18],7430 nM (active)
same,Potency,[13],5900 nM (active)
same,Potency,[4],3720 nM (active)
same,Potency,[5],2640 nM (active)
same,Potency,[6],5260 nM (active)
same,Potency,[7],10500 nM (active)
same,Potency,[19],1320 nM (active)
same,Potency,[14],1050 nM (active)
same,Potency,[8],2960 nM (active)
same,Potency,[15],5900 nM (active)
same,Potency,[20],1320 nM (active)
same,Potency,[9],935 nM (active)
same,Potency,[10],1480 nM (active)
same,Potency,[16],5900 nM (active)
CCN(CC)CCCCNc1ncc2c(n1)N(C)C(=O)N(c1c(Cl)c(OC)cc(OC)c1Cl)C2,Potency,[1],16600 nM (active)
same,Potency,[18],10500 nM (active)
same,Potency,[13],inactive
same,Potency,[6],833 nM (active)
same,Potency,[7],14800 nM (active)
same,Potency,[19],18700 nM (active)
same,Potency,[14],23500 nM (active)
same,Potency,[15],18700 nM (active)
same,Potency,[10],16600 nM (active)
same,Potency,[11],14800 nM (active)
same,Potency,[17],20900 nM (active)
COc1cc([C@@H]2c3cc4c(cc3[C@H](O)[C@H]3COC(=O)[C@@H]23)OCO4)cc(OC)c1OC,Potency,[1],526 nM (active)
same,Potency,[18],148 nM (active)
same,Potency,[13],66.2 nM (active)
same,Potency,[3],83.3 nM (active)
same,Potency,[4],46.9 nM (active)
same,Potency,[6],187 nM (active)
same,Potency,[7],59 nM (active)
same,Potency,[14],83.3 nM (active)
same,Potency,[8],46.9 nM (active)
same,Potency,[15],296 nM (active)
same,Potency,[9],148 nM (active)
same,Potency,[10],332 nM (active)
same,Potency,[17],29.6 nM (active)
same,Potency,[12],41.8 nM (active)
